Assay in all cases: universal protein binding microarray (PBM); transcription factors of Arabidopsis thaliana; high values mean tight binding
In test [1] the target is T1, GST-ANAC092(1-176) (Arabidopsis thaliana, UniProt Q9FKA0 1-176).
T1 sequence: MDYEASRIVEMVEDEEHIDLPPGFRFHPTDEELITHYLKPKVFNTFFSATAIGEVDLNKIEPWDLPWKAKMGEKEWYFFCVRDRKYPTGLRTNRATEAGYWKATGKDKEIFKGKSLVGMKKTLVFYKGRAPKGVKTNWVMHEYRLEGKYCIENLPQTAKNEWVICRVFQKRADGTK
The following applies: protein: recombinant; tags: GST; chain copies: 2; dsDNA, one strand shown. In a few lines: (§1)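 Each value is a normalised enrichment score (E-score) describing binding. The GST-tagged proteins, NAC-domain, full-length or DNA-binding-domain, were induced in cells (zinc-finger proteins with zinc acetate added) and purified on glutathione–Sepharose 4B. They were applied at 200 to 500 nM final, in duplicate, to double-stranded custom all-10-mer Agilent 4 × 180K arrays, and gapped and ungapped 8-mers were scored.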

Test [2] deals with T2, GST-ANAC092(1-285) full length (Arabidopsis thaliana, UniProt Q9FKA0 1-285).
T2 sequence: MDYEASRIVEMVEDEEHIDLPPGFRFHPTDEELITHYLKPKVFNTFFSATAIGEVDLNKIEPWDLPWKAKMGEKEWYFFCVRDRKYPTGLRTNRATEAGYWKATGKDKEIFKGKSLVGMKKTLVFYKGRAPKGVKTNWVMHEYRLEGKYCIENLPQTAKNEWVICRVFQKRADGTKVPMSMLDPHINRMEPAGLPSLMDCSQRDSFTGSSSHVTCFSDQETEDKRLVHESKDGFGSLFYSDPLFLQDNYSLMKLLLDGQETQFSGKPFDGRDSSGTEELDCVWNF
The following applies: protein: recombinant; tags: GST; chain copies: 2; dsDNA, one strand shown. The procedure, abridged:
as §1

In test [3] the target is T3, GST-NAP(1-166) (Arabidopsis thaliana, UniProt O49255 1-166).
T3 sequence: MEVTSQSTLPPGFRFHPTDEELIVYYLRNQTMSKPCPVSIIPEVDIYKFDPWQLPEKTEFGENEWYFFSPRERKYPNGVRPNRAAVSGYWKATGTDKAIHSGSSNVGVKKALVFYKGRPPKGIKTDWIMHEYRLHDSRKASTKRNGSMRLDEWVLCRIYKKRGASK
The following applies: protein: recombinant; tags: GST; chain copies: 2; dsDNA, one strand shown. In a few lines: as §1

For test [4], the target named is T4, GST-NST2(1-184) (Arabidopsis thaliana, UniProt Q9M274 1-184).
T4 sequence: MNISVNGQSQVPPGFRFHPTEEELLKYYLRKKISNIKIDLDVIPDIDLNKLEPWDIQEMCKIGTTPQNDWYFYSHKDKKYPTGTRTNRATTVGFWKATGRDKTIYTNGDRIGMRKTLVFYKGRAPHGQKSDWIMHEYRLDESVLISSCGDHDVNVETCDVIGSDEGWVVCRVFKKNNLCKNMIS
The following applies: protein: recombinant; tags: GST; chain copies: 2; dsDNA, one strand shown. In a few lines:
as §1

Test [5] concerns the target T5, GST-SND1(1-203) (Arabidopsis thaliana, UniProt Q9LPI7 1-203).
T5 sequence: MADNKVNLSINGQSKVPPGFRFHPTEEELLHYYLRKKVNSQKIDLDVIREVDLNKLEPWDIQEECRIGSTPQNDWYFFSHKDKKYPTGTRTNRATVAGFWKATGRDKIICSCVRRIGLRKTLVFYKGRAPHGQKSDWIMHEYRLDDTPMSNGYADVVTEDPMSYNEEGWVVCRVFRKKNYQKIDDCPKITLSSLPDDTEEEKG
The following applies: protein: recombinant; tags: GST; chain copies: 2; dsDNA, one strand shown. The procedure, abridged:
as §1

Test [6] deals with T6, GST-ANAC019 NAC domain (Arabidopsis thaliana, UniProt Q9C932 14-162).
T6 sequence: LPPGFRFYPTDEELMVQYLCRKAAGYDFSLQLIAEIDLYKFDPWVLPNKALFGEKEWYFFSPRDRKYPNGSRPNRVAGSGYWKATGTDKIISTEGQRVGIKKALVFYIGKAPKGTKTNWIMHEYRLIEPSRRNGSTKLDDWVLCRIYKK
The following applies: protein: recombinant; tags: GST; chain copies: 2; dsDNA, one strand shown. In a few lines:
as §1

Test [7] addresses GST-NTL6(1-168) (Arabidopsis thaliana, UniProt Q9SCK6 1-168). Conditions: protein: recombinant; tags: GST; chain copies: 2; dsDNA, one strand shown. The procedure, abridged: as §1
Test [8] deals with T7, GST-NTL8 NAC domain (Arabidopsis thaliana, UniProt Q9XIN7 14-156).
T7 sequence: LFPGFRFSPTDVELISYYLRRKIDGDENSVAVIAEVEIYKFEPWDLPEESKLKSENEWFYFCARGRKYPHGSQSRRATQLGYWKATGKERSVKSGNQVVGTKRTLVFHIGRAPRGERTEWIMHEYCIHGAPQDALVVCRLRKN
The following applies: protein: recombinant; tags: GST; chain copies: 2; dsDNA, one strand shown. The procedure, abridged:
as §1

The target of test [9] is T8, GST-ATAF1 NAC domain (Arabidopsis thaliana, UniProt Q39013 7-158).
T8 sequence: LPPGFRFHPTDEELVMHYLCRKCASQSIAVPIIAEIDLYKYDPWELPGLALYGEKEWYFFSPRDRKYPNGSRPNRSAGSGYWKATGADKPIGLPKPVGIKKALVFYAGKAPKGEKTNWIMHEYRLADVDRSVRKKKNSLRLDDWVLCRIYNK
The following applies: protein: recombinant; tags: GST; chain copies: 2; dsDNA, one strand shown. The procedure, abridged:
as §1

Test [10] deals with T9, GST-ANAC055(1-171) (Arabidopsis thaliana, UniProt Q9LDY8 1-171).
T9 sequence: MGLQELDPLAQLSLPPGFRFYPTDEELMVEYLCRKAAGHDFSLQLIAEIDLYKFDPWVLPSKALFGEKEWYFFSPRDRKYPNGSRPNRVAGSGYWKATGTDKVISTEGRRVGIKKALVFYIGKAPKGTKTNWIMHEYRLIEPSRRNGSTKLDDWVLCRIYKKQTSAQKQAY
The following applies: protein: recombinant; tags: GST; chain copies: 2; dsDNA, one strand shown. The procedure, abridged:
as §1

Test [11] deals with T10, GST-VND3 NAC domain (Arabidopsis thaliana, UniProt Q9FH59 12-162).
T10 sequence: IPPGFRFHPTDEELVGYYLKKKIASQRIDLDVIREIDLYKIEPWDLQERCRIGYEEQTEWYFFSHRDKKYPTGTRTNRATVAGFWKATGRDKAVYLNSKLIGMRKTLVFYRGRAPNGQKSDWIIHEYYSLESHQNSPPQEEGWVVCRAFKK
Conditions: protein: recombinant; tags: GST; chain copies: 2; dsDNA, one strand shown. In a few lines: as §1

The target of test [12] is T11, GST-VND7 NAC domain (Arabidopsis thaliana, UniProt Q9C8W9 9-158).
T11 sequence: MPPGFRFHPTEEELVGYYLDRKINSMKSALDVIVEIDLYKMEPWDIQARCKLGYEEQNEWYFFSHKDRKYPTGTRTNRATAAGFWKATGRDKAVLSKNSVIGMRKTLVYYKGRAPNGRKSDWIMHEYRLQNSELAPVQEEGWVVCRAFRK
Conditions: protein: recombinant; tags: GST; chain copies: 2; dsDNA, one strand shown. The procedure, abridged:
as §1

In test [13] the target is GST-WRKY1(266-371) (Arabidopsis thaliana, UniProt Q9SI37 266-371). The following applies: protein: recombinant; tags: GST; dsDNA, one strand shown. In a few lines:
as §1

GST-WRKY1(266-371), sequence (Q9SI37 266-371): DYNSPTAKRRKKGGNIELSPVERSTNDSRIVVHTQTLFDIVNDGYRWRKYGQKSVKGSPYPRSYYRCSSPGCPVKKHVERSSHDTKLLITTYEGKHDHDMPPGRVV
GST-NTL6(1-168), sequence (Q9SCK6 1-168): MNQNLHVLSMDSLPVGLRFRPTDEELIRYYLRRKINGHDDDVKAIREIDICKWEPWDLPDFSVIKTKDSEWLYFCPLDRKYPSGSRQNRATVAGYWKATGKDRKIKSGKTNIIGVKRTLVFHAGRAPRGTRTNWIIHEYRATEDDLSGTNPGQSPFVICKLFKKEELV

Take ACGCGATC: the binding signal in [1] came to 0.314 E-score; in [2], 0.402 E-score; in [3] it was 0.116 E-score; in [4] it was 0.198 E-score; in [5], 0.364 E-score.

In the case of CACGCCAG, the binding signal in test [1] turned out to be 0.385 E-score; in test [6], 0.0856 E-score; in test [2], 0.429 E-score; in [5], 0.178 E-score.

AGGAAATC: the binding signal in test [1] turned out to be 0.0998 E-score; in test [7] it was 0.102 E-score; in test [4], 0.0993 E-score; in test [8], 0.437 E-score; in test [5], 0.0802 E-score.

Turning to CTACGCCA, the binding signal in test [1] stood at 0.283 E-score; in test [9], 0.057 E-score; in test [2], 0.34 E-score; in [4], 0.147 E-score; in test [5], 0.454 E-score.

Regarding CACACGCC, the binding signal in test [1] is 0.396 E-score; in test [6], 0.207 E-score; in test [10] it was 0.124 E-score; in test [9], 0.145 E-score; in test [2], 0.428 E-score; in test [4], 0.134 E-score. Further, in test [5], the binding signal turned out to be 0.119 E-score.

Consider CTACGCGA, for which the figures for the binding signal in test [2], in [4] and in test [5] were 0.177 E-score, 0.0539 E-score and 0.417 E-score, respectively.

For ACGGCAGT, the binding signal in test [1] was 0.207 E-score; in [6], 0.418 E-score; in test [10], 0.311 E-score; in test [9] it was 0.212 E-score; in test [2] it was 0.263 E-score; in test [3] it was 0.0813 E-score. The binding signal in test [4] came out at 0.138 E-score; in test [11] it was 0.342 E-score; in test [12], 0.238 E-score; in [13], 0.0779 E-score.

Turning to GTTGACAA, the binding signal in test [10] worked out at 0.127 E-score; in test [9], 0.195 E-score; in test [2], 0.055 E-score; in [3], 0.116 E-score; in [11] it was 0.0521 E-score; in test [12], 0.0726 E-score. Moreover, the binding signal in test [13] is 0.446 E-score.

On to GTGGTCAA, for which the binding signal was found to be 0.0557 E-score in test [1]; 0.113 E-score in test [10]; 0.135 E-score in [9]; 0.0872 E-score in [11]; 0.489 E-score in test [13].

In the case of TGGTCAAA, the binding signal in test [1] stood at 0.0858 E-score; in [9], 0.062 E-score; in test [2], 0.0538 E-score; in test [11] it was 0.118 E-score; in test [13] it was 0.491 E-score.

Consider AGGTCAAA, for which the binding signal was found to be 0.0901 E-score in test [7]; 0.0973 E-score in test [10]; 0.0548 E-score in test [9]; 0.062 E-score in [11]; 0.0735 E-score in test [12]; 0.482 E-score in test [13].

For AGAGGGAA, the binding signal was found to be 0.114 E-score in test [1]; 0.178 E-score in test [7]; 0.0527 E-score in [10]; 0.0736 E-score in test [9]; 0.111 E-score in test [3]; 0.447 E-score in [8]. Besides, the results for the binding signal in test [11] and in test [12] were 0.0709 E-score and 0.0972 E-score, respectively.

As to AAGTCTTC, the binding signal in test [7] was 0.204 E-score; in [6] it was 0.052 E-score; in test [10], 0.0748 E-score; in test [9], 0.0685 E-score; in test [8], 0.0771 E-score; in test [11], 0.123 E-score. Also, the results for the binding signal in [12] and in test [13] were 0.0783 E-score and 0.429 E-score, respectively.

With ATATTGAC, the binding signal in test [9] came out at 0.167 E-score; in test [3], 0.178 E-score; in [11], 0.169 E-score; in test [12], 0.0695 E-score; in test [13], 0.453 E-score.

Regarding GTTGGTCA, the binding signal in test [10] is 0.182 E-score; in test [9], 0.131 E-score; in test [3], 0.117 E-score; in [11], 0.0931 E-score; in [12] it was 0.0967 E-score; in test [13], 0.448 E-score.
